Results: PubChem BioAssay (NCI)
Compounds without any hit were thinned out: in the full panel of roughly 79,000, 15% have a hit. Values without a mark were called inactive. The source made the active and inactive calls. Cut-off read from the data, not from the text of the source: active = growth inhibition above about 70%; inactive = the rest.

Test: NCI Yeast Anticancer Drug Screen. Data for the mlh1 rad18 strain (AID 175)
Settings: S. cerevisiae mlh1 rad18 strain growth inhibition; at 50.0 µM; stronger effect = higher value
Description: Growth inhibition of yeast strains with defined genetic alterations is measured as a screen for potential anti-cancer activity. Selected strains with alterations in DNA damage repair or cell cycle control were exposed to compounds and growth inhibition was measured relative to vehicle treated controls. The strain used in this assay is mlh1 rad18

| Structure (SMILES) | growth inhibition |
| --- | --- |
| COc1ccc(C(=O)/C=C/c2cc(C(C)(C)C)c(O)c(C(C)(C)C)c2)cc1 | 18.2% |
| Cc1cc(-c2ccccc2N)nc2ccccc12 | 26.6% |
| CN(N)C(=O)NCCCl | -1.8% |
| CC(=O)N[C@H](CO)[C@H](O)c1ccc([N+](=O)[O-])cc1 | 19.6% |
| CO[C@@H]1O[C@H](C(=O)c2ccccc2)[C@H]2OC(C)(C)O[C@@H]12 | 16.3% |
| S=C(NCc1ccco1)Nc1ccccc1Cl | 1.2% |
| C1CCSCCCCSCCCCSCCCCSC1 | 35.8% |
| CC(=O)/C(=C\c1ccccc1F)C(=O)CCN(C)C | 28.3% |
| C=CCN1COc2c(cc3c4c(cccc24)C(=O)O3)C1 | 8.35% |
| CC1(C)COC(c2ccc(C(C)(C)C)cc2C(O)(c2cc(C(C)(C)C)ccc2C2=NC(C)(C)CO2)c2cc(C(C)(C)C)ccc2C2=NC(C)(C)CO2)=N1 | -1.1% |
| O=C1C(O)=C(Br)C(=O)C(O)=C1Br | 11.6% |
| C1=Nc2ccccc2/C1=C/c1c[nH]c2ccccc12 | 17.9% |
| CCCC(C)C(=O)OC(C)CC(C)C (stereo not given) | 15.6% |
| COC1=C(N)C(=O)c2ccc(-c3ccccn3)nc2C1=O | 92.9% (active) |
| Cc1nc2ccccc2c(=O)n1C(C)(C)CCl | 19.9% |
| OC1(c2ccc(-c3ccccc3)cc2)c2ccccc2-c2ccccc2C1(O)c1ccc(-c2ccccc2)cc1 (stereo not given) | 7.05% |
| CCCCC/C=C/C(CC)(C(=O)OCC)C(=O)OCC | 6.1% |
| Cc1cc(C)c(NC(=O)Nc2cccc(F)c2)c(C)c1 | 13.3% |
| CCOC1OCCCC1C(OCC)C(C)C (stereo not given) | 12.4% |
| N=C(N)c1ccc(N=Nc2ccc(N)cc2N)cc1 | -0.4% |

| Structure (SMILES) | growth inhibition |
| --- | --- |
| CC[N+](C)(CC)CCOc1ccc(Cc2nc3c([nH]2)c(=O)n(C)c(=O)n3C)cc1 | 19.6% |
| COc1ccccc1Cn1nc(OC)c2cc([N+](=O)[O-])ccc21 | -64.7% |
| CC1=C(Br)C(=O)C(c2c(C)cc(C)cc2C)=C(Br)C1=O | 98.5% (active) |
| N#Cc1cccc(-c2ccc(-c3ccccc3)o2)c1 | 20.4% |
| CCCCCNc1ncnc2c1cnn2C | -0.4% |
| Nc1nc(=S)c2ncn(C3OC(COC(=O)c4ccc([N+](=O)[O-])cc4)C(OC(=O)c4ccc([N+](=O)[O-])cc4)C3OC(=O)c3ccc([N+](=O)[O-])cc3)c2[nH]1 (stereo not given) | 14.3% |
| CCN(CC)CC(OC(C)=O)c1ccc2ccc3ccc(O)cc3c2c1 (stereo not given) | 19.1% |
| O=C(NCc1cccnc1)Nc1cccc2c(NC(=O)NCc3cccnc3)cccc12 | 13.9% |
| COc1ccc(C(=O)N/N=C/c2ccccc2)cc1 | -18.1% |
| Cc1ccc(NC(=S)Nc2ccccc2F)cc1 | 10% |
| O=C1CCCCc2ccccc21 | -8.25% |
| O=C(Nc1ccc(Cl)cc1)Nc1nnc(-c2ccccc2Br)o1 | 8.3% |
| O=C1/C(=C/c2ccccc2)Oc2cc(O)ccc21 | 34.9% |
| CC(CCc1nc2ccccc2[nH]1)c1nc2ccccc2[nH]1 (stereo not given) | 17.4% |
| CCN(CC)CCNC(=O)c1ccccc1NC(=O)C(=O)Nc1ccccc1C(=O)NCCN(CC)CC | -41.6% |
| COc1ccc(C(C)=C(C#N)C#N)cc1 | 13.1% |
| C=CCNC(=O)c1ccc[n+](CC(=O)Nc2ccccc2)c1 | -7.6% |
| Cc1ccccc1NC(=S)N1CCOCC1 | -6.35% |
| C1CCN(c2nsc(N3CCCCC3)n2)CC1 | 18.2% |
| CN(C)CCSC(=Nc1ccccc1)N1CCCCC1 | -9.6% |
